Results filed as inconclusive are left out. Where a call stands in place of a potency, no number is given. Activity calls are given as the source filed them. Unless noted, calls follow the shape of the full dose curve.

Sequence of Thyrotropin-releasing hormone receptor (Homo sapiens) (P34981 whole entry, looked up): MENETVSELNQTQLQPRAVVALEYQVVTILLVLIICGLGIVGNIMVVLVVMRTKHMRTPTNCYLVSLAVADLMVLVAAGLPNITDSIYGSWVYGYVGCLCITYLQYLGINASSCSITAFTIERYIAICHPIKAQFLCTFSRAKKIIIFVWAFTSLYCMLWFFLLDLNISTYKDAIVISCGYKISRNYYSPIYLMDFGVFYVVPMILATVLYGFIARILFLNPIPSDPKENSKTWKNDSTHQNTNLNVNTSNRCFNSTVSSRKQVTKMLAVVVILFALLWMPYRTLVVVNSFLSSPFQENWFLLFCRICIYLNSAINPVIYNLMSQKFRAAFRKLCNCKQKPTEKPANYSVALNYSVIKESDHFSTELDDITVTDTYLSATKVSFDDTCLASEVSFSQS

Tested on in the first experiment: not listed separately
Description: qHTS assay to identify small molecule agonists of the TGF-beta/Smad signaling pathway - cell viability counter screen (AID 1346829; active = well fitted cell-killing curve with a large enough effect in the repeat runs; also: top concentration of the series differs between compounds; nearly all actives have a fitted effect of over 45% in size). The settings on record: SBE-bla HEK293T viability, CellTiter-Glo luminescence, 5 h; series mostly up to 76.8 µM. The method in brief:
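In parallel with the Smad reporter read, viability of HEK 293T cells stably carrying SBE-bla is quantified by ATP luminescence following 5 hr compound treatment.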
As for `CSc1ccc(C(=O)c2[nH]c(=O)[nH]c2C)cc1`, the Potency result is “inactive”.

On to `C[n+]1ccn(Cc2ccccc2)c1`, for which the Potency result is “inactive”.

With `CC(NN)c1ccccc1` (stereo not drawn), the activity change, negative = cytotoxicity is -16.9% [at 15.8 µM] (inactive).

`COc1ccc(C(=O)/C(Br)=C\C(=O)O)cc1`: the Potency result is “inactive”.

On to `CC(C)=CCOc1ccc(/C=C/C(=O)c2ccc(OCC=C(C)C)cc2OCC(=O)O)cc1`, for which the Potency entry was “inactive”.

Consider `N#CSc1ccc(N)c([N+](=O)[O-])c1`, for which the Potency result is “inactive”.

With `O=C(c1ccc(F)cc1)C1CCN(CCn2c(=O)[nH]c3ccccc3c2=O)CC1`, the Potency result was “inactive”.

On to `O=C(O)c1cc(O)c2c(c1)C(=O)c1cccc(O)c1C2=O`, for which the Potency result is “inactive”.

Tested on in a further experiment: not listed separately
Briefly: qHTS assay to identify small molecule agonists of the TGF-beta/Smad signaling pathway (AID 1346859; active = well fitted activation curve with a large enough effect in the signal ratio in the repeat runs, not every such curve was filed as active; the % refers to the signal ratio). The settings on record: SBE-bla HEK293T, TGF-beta/Smad beta-lactamase reporter, 5 h; series mostly up to 76.8 µM. Summed up: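 SBE-bla HEK 293T, 4,000 cells/well, plated o/n; cpd in DMSO, 5 hr, 37 C/5% CO2; B/G FRET substrate 2 hr RT; ex 405, em 460/530 nm.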
`CCC(N)(CO)CO`: the Potency entry was “inactive”.

With `O=C1C=CC(=O)N1c1ccc(Cc2ccc(N3C(=O)C=CC3=O)cc2)cc1`, the Potency entry is “inactive”.

On to `Cc1nc(-c2ccc3c(c2)CCN(CCC2CCC(NC(=O)/C=C/c4ccc(F)cc4)CC2)CC3)no1` (stereo not drawn), for which the Potency result was “inactive”.

For `Fc1ccc([C@@H]2CCNC[C@H]2COc2ccc3c(c2)OCO3)cc1`, the Potency result was “inactive”.

Regarding `O=C(Oc1ccccc1)c1ccccc1C(=O)Oc1ccccc1`, the Potency entry is “inactive”.

On to `CCC(CN)=C(c1ccccc1)c1ccccc1`, for which the Potency entry is “inactive”.

`O=c1[nH]cnc2nc[nH]c12`: the Potency result was “inactive”.

Consider `Nc1cc(C(F)(F)F)ccc1S`, for which the Potency result was “inactive”.

With `Oc1cccc2cc3cccc(O)c3c(O)c12`, the Potency result is “inactive”.

Turning to `O=C(O)c1c(Cl)cccc1Cl`, the Potency entry is “inactive”.

For `CCCCCCCC(=O)[O-].CCCCCCCC(=O)[O-].[Zn+2]`, the Potency result was “inactive”.

For the compound `CC(C)(C)CC(C)(C)c1ccc(OCCOCC[N+](C)(C)Cc2ccccc2)cc1`, the Potency result was “inactive”.

In the case of `CCC(C)(C)C1CCCCC1OC(C)=O` (stereo not drawn), the Potency entry is “inactive”.

Regarding `Cn1cc(C(=O)[C@@H]2CCc3nc[nH]c3C2)c2ccccc21`, the Potency entry was “inactive”.

Regarding `CSc1ccc(C(=O)c2[nH]c(=O)[nH]c2C)cc1`, the Potency entry was “inactive”.

As to `C[n+]1ccn(Cc2ccccc2)c1`, the Potency entry was “inactive”.

As to `CC(NN)c1ccccc1` (stereo not drawn), the activation was 1.03% [at 15.8 µM] (inactive).

Turning to `NNc1nc(-c2ccc([N+](=O)[O-])cc2)cs1`, the Potency result was “inactive”.

In the case of `COc1ccc(C(=O)/C(Br)=C\C(=O)O)cc1`, the Potency entry is “inactive”.

As to `Cc1cccc(CN2CCN(C(c3ccccc3)c3ccc(Cl)cc3)CC2)c1` (stereo not drawn), the Potency entry was “inactive”.

For `N#CSc1ccc(N)c([N+](=O)[O-])c1`, the Potency result is “inactive”.

Regarding `CCCCCCCCCCCCCCCC[N+](C)(C)CCN(Cc1ccc(OC)cc1)c1ncccn1`, the Potency result is “inactive”.

The target of a further experiment is Thyrotropin-releasing hormone receptor (Homo sapiens) (UniProt P34981). Description: qHTS assay to identify small molecule antagonists of the thyrotropin-releasing hormone receptor (TRHR) signaling pathway (AID 1346877; active = well fitted inhibition curve with a large enough effect in the repeat runs, not every such curve was filed as active). The following applies: TRHR-HEK293, TRH-induced calcium fluorescence, antagonist mode; series mostly up to 51.3 µM. Summed up:
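In this cell-based calcium flux format, HEK293 cells expressing TRHR received test compound for 5 min before the agonist TRH (1 nM final). Dye loading lasted 2 h at 37 °C.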
`CCC(N)(CO)CO`: the Potency entry is “inactive”.

Turning to `CSc1ccc(/C=C2/C(C)=C(CC(=O)O)c3cc(F)ccc32)cc1`, the Potency result was “inactive”.

With `CN(C)[C@@H]1C(=O)C(C(N)=O)=C(O)[C@@]2(O)C(=O)C3=C(O)c4c(O)cccc4C[C@H]3C[C@@H]12`, the Potency result is “inactive”.

Regarding `Cc1nc(-c2ccc3c(c2)CCN(CCC2CCC(NC(=O)/C=C/c4ccc(F)cc4)CC2)CC3)no1` (stereo not drawn), the Potency result is “inactive”.

For `CC(C)n1nc(-c2cc3cc(O)ccc3[nH]2)c2c(N)ncnc21`, the Potency entry is “inactive”.

On to `Fc1ccc([C@@H]2CCNC[C@H]2COc2ccc3c(c2)OCO3)cc1`, for which the Potency entry is “inactive”.

`O=[N+]([O-])c1cc(Cl)c(Cl)c(Cl)c1Cl`: the Potency result is “inactive”.

Regarding `O=C(Oc1ccccc1)c1ccccc1C(=O)Oc1ccccc1`, the Potency entry was “inactive”.

On to `O=C1c2ccccc2Cc2ccccc21`, for which the Potency entry was “inactive”.

For the compound `CCC(CN)=C(c1ccccc1)c1ccccc1`, the Potency result is “inactive”.

In the case of `O=c1[nH]cnc2nc[nH]c12`, the Potency result was “inactive”.

Take `Nc1cc(C(F)(F)F)ccc1S`: the Potency entry is “inactive”.

Regarding `C[C@@H](NCCCc1cccc(C(F)(F)F)c1)c1cccc2ccccc12`, the Potency entry was “inactive”.

On to `Cc1oc(-c2ccccc2)nc1CCC(=O)c1ccc(CC2SC(=O)NC2=O)cc1` (stereo not drawn), for which the Potency result was “inactive”.

In the case of `COc1c(C)c2c(c(O)c1C/C=C(\C)CCC(=O)O)C(=O)OC2`, the Potency entry was “inactive”.

As for `CCC(C)(C)C1CCCCC1OC(C)=O` (stereo not drawn), the Potency result is “inactive”.

Regarding `Cn1cc(C(=O)[C@@H]2CCc3nc[nH]c3C2)c2ccccc21`, the Potency entry was “inactive”.

Turning to `C[n+]1ccn(Cc2ccccc2)c1`, the Potency result was “inactive”.

In the case of `NNc1nc(-c2ccc([N+](=O)[O-])cc2)cs1`, the Potency entry is “inactive”.

Regarding `COc1ccc(C(=O)/C(Br)=C\C(=O)O)cc1`, the Potency entry is “inactive”.

`CC(C)=CCOc1ccc(/C=C/C(=O)c2ccc(OCC=C(C)C)cc2OCC(=O)O)cc1`: the Potency result was “inactive”.

As for `Cc1cccc(CN2CCN(C(c3ccccc3)c3ccc(Cl)cc3)CC2)c1` (stereo not drawn), the Potency entry is “inactive”.

Take `CCCCCCCCCCCCCCCC[N+](C)(C)CCN(Cc1ccc(OC)cc1)c1ncccn1`: the Potency entry was “inactive”.

Another experiment has the same target. Description: qHTS assay to identify small molecule agonists of the thyrotropin-releasing hormone receptor (TRHR) signaling pathway (AID 1346891). The following applies: TRHR-HEK293 calcium fluorescence, agonist mode; series mostly up to 57.6 µM. The method in brief:
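Intracellular calcium rise, read as fluorescence every second for 3 min, served as the agonist signal in dye-loaded HEK293 cells expressing TRHR; each compound ran at 15 concentrations in triplicate.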
Consider `CCC(N)(CO)CO`, for which the Potency entry is “inactive”.

As for `CSc1ccc(/C=C2/C(C)=C(CC(=O)O)c3cc(F)ccc32)cc1`, the Potency entry was “inactive”.

For `O=C1C=CC(=O)N1c1ccc(Cc2ccc(N3C(=O)C=CC3=O)cc2)cc1`, the Potency result was “inactive”.

As for `CN(C)[C@@H]1C(=O)C(C(N)=O)=C(O)[C@@]2(O)C(=O)C3=C(O)c4c(O)cccc4C[C@H]3C[C@@H]12`, the Potency entry was “inactive”.

As for `Cc1nc(-c2ccc3c(c2)CCN(CCC2CCC(NC(=O)/C=C/c4ccc(F)cc4)CC2)CC3)no1` (stereo not drawn), the Potency result was “inactive”.

In the case of `CC(C)n1nc(-c2cc3cc(O)ccc3[nH]2)c2c(N)ncnc21`, the Potency entry is “inactive”.

With `Fc1ccc([C@@H]2CCNC[C@H]2COc2ccc3c(c2)OCO3)cc1`, the Potency result was “inactive”.

With `O=[N+]([O-])c1cc(Cl)c(Cl)c(Cl)c1Cl`, the Potency entry was “inactive”.

Consider `CCCCCCCCn1sc(Cl)c(Cl)c1=O`, for which the Potency result is “inactive”.

On to `O=C(Oc1ccccc1)c1ccccc1C(=O)Oc1ccccc1`, for which the Potency result is “inactive”.

Regarding `O=C1c2ccccc2Cc2ccccc21`, the Potency result was “inactive”.

For `CCC(CN)=C(c1ccccc1)c1ccccc1`, the Potency result was “inactive”.

As for `O=c1[nH]cnc2nc[nH]c12`, the Potency entry was “inactive”.

For the compound `Nc1cc(C(F)(F)F)ccc1S`, the Potency result was “inactive”.

On to `C[C@@H](NCCCc1cccc(C(F)(F)F)c1)c1cccc2ccccc12`, for which the Potency result is “inactive”.

Consider `Cc1oc(-c2ccccc2)nc1CCC(=O)c1ccc(CC2SC(=O)NC2=O)cc1` (stereo not drawn), for which the Potency result is “inactive”.

As for `COc1c(C)c2c(c(O)c1C/C=C(\C)CCC(=O)O)C(=O)OC2`, the Potency entry was “inactive”.

In the case of `CCC(C)(C)C1CCCCC1OC(C)=O` (stereo not drawn), the Potency result is “inactive”.

As for `Cn1cc(C(=O)[C@@H]2CCc3nc[nH]c3C2)c2ccccc21`, the Potency entry was “inactive”.

In the case of `C[n+]1ccn(Cc2ccccc2)c1`, the Potency result was “inactive”.

As for `NNc1nc(-c2ccc([N+](=O)[O-])cc2)cs1`, the Potency entry was “inactive”.

Turning to `COc1ccc(C(=O)/C(Br)=C\C(=O)O)cc1`, the Potency entry is “inactive”.

Regarding `CC(C)=CCOc1ccc(/C=C/C(=O)c2ccc(OCC=C(C)C)cc2OCC(=O)O)cc1`, the Potency result was “inactive”.

In the case of `Cc1cccc(CN2CCN(C(c3ccccc3)c3ccc(Cl)cc3)CC2)c1` (stereo not drawn), the Potency result was “inactive”.

For `CCCCCCCCCCCCCCCC[N+](C)(C)CCN(Cc1ccc(OC)cc1)c1ncccn1`, the Potency entry is “inactive”.
